In ChEMBL document CHEMBL1157539, “Thousands of chemical starting points for antimalarial lead identification” (Nature, 2010):

What was measured:
Type in all cases: functional
Plasmodium falciparum [1] = test: GSK_TCMDC: Inhibition of Plasmodium falciparum 3D7 in whole red blood cells, using parasite LDH activity as an index of growth. Test compounds present at 2uM
Plasmodium falciparum [2] = test: GSK_TCMDC: Inhibition of Plasmodium falciparum Dd2 in whole red blood cells, using parasite LDH activity as an index of growth. Test compounds present at 2uM
HepG2 = test: GSK_TCMDC: Percent inhibition of human HepG2 cell line. Test compounds present at 10uM.

Row | Structure (SMILES) | Inhibition (Plasmodium falciparum [1]) | Inhibition (Plasmodium falciparum [2]) | Inhibition (HepG2)
1 | O=c1cc(NC[C@H]2CCC[C@@H]2NC2CCCc3c2[nH]c2ccccc32)[nH]c2ccccc12 (some centres not stated) | 100% | 25% | 6%
2 | CCN(CC)CCN1C(=O)c2oc3ccc(F)cc3c(=O)c2C1c1cccc(Cl)c1 (configuration not stated) | 99% | 93% | 0%
3 | NS(=O)(=O)Cc1cccc(-c2ccnc3ccc(-c4cccc(S(N)(=O)=O)c4)cc23)c1 | 98% | 42% | 39%
4 | CCc1c[nH]c2c(N3CCCCC3=O)cc(C(=O)N[C@@H](Cc3ccccc3)[C@H](O)CNCc3cccc(OC)c3)cc12.O=CO | 100% | 99% | 8%
5 | COc1ccc(Nc2nccc(N3CCC(NC(=O)Nc4ccc5c(c4)OCO5)C3)n2)cc1 (configuration not stated) | 98% | 57% | 27%
6 | CCCCN(CCCC)CCCCNc1c2ccc(Cl)cc2nc2ccc(OC)cc12.Cl | 100% | 96% | 68%
7 | CCCC1(C)CSc2ccccc2C(c2ccccc2)N1 (configuration not stated) | 87% | 2% | 60%
8 | CN1CCN(CC(O)CNC(=O)Nc2ccc(Cl)cc2)CC1.O=C(O)C(F)(F)F (configuration not stated) | 99% | 98% | 1%
9 | Br.CCC(ON1C(N)=NC(N)=NC1(C)C)c1ccc(Cl)cc1 (configuration not stated) | 91% | 90% | 68%
10 | CCOC(=O)c1cn(CC)c2cc(N3CCCCC3)c(F)cc2c1=O | 97% | 96% | 0%
11 | N#Cc1cccc(C(=O)NC2CCN(c3ccnc(Nc4ccc(F)cc4)n3)C2)c1 (configuration not stated) | 98% | 91% | 4%
12 | O=C(CCCCCNC(=O)c1ccc(O)c(-c2ccc(Cl)c(Cl)c2)c1)NCCc1ccc(Cl)c(Cl)c1 | 97% | 20% | 57%
13 | c1ccc(CNc2nc(NCCc3c[nH]cn3)nc(NCc3cccc4ccccc34)n2)cc1 | 91% | 1% | 9%
14 | Cc1cc(NC(=O)Nc2cccc(C#N)c2)c2ccccc2n1 | 100% | 82% | 17%
15 | CC(C)c1cc(Oc2c(I)cc(CCCc3ncc[nH]3)cc2I)ccc1O.Cl | 88% | 1% | 28%
16 | COC(=O)Cn1c(C2CCN(CC3CCC(NC(=O)/C=C/c4ccc(Cl)c(Cl)c4)CC3)CC2)nc2ccccc21 (configuration not stated) | 95% | 17% | 12%
17 | CO/C(=C\C=C\c1cc2cc(Cl)c(Cl)cc2[nH]1)C(=O)NCCCN1CCCC[C@@H]1C | 99% | 83% | 33%
18 | Cl.O=C(NC1CCC(N2CCN(c3cccc4[nH]ccc34)CC2)CC1)c1cc2cccnc2[nH]1 (configuration not stated) | 99% | 85% | 9%
19 | N=C(N)NN=CC(=O)Nc1ccc(Cl)c(C(F)(F)F)c1 | 100% | 0% | 0%
20 | COc1ccc2nccc([C@@H](O)CN3CCC(NC(=O)c4cccc(-c5cc(C)no5)c4)CC3)c2c1 | 93% | 89% | 19%
21 | CCCN1CCN(CC(O)CNC(=O)Nc2ccc(Br)cc2)CC1.O=C(O)C(F)(F)F (configuration not stated) | 100% | 100% | 10%
22 | Cl.NC1=NC2(CCCCC2)N(Cc2ccc(Cl)c(Cl)c2)C(N)=N1 | 86% | 76% | 22%
23 | CC(=O)Nc1nc(C(=O)Nc2cccc(-c3ccc(-c4nc5ccccc5[nH]4)cc3)c2)cs1 | 100% | 60% | 88%
24 | COCCN1CCC(N(Cc2ccc(-c3ccc(C(F)(F)F)cc3)cc2)C(=O)Cn2c(CCc3cccc(F)c3F)cc(=O)c3c2CCC3)CC1.O=C(O)C(O)C(O)C(=O)O | 85% | 48% | 31%
25 | CC[C@H](C)CNC(=O)c1cccc(-c2cccc(CN3CCC(N4CCCC4)CC3)c2)n1.O=C(O)C(F)(F)F | 100% | 86% | 9%
26 | Cc1sc2nc(CN3CCCC3)nc(-n3c(NCCO)nc4ccccc43)c2c1C | 96% | 11% | 19%
27 | O=C(NC1CCN(Cc2ccccc2O)C1)c1ccc(-c2ccccc2)cc1.O=C(O)C(F)(F)F (configuration not stated) | 99% | 25% | 0%
28 | Cn1cnc(CCNC(=O)c2ccc(-c3cccc(-c4nc5ccccc5[nH]4)c3)cc2)c1 | 93% | 14% | 1%
29 | CCN(CC)CCN(Cc1ccc(-c2ccc(Cl)cc2)cc1)C(=O)Cn1c(CCc2cccc(F)c2F)nc(=O)c2ccccc21.O=C(O)C(O)C(O)C(=O)O | 100% | 75% | 45%
